Compound activity: PubChem, National Center for Advancing Translational Sciences (NCATS)
Pf Dd2 growth = Plasmodium falciparum Dd2 growth inhibition. Potency, µM (titrated, usually from 28.9 µM), without a hit: top-dose activity, negative = inhibition, most hits filed as inhibitors. 120,000 tested, 4.3% active. P. falciparum Dd2 growth, SYBR Green, 72 h; active = well fitted inhibition curve with a large enough effect;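 note: plate controls were DMSO vehicle for no effect and reference drug for full effect; nearly all actives have a fitted effect of over 65% in size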
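Infected erythrocytes (Dd2, 0.3% parasitemia, 2.5% hematocrit final) are added to compound in RPMI-1640/Albumax II medium, grown 72 h at 37C in low oxygen, then lysed with saponin/Triton-X containing SYBR Green and read by fluorescence.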
An asterisk follows results filed as active; i = inactive; [ ] = remark or other dose. The sample as a whole holds a higher share of hits than the screen did. Potency is the fitted concentration of half-maximal effect.

SMILES	Pf Dd2 growth
COc1ccc(N2CCN(C(=O)[C@H]3CCC[C@H]3NC(=O)c3cnc(C)cn3)CC2)cc1	-16.8%
COc1ccc(-c2noc([C@@H]3CCCN3C(=O)c3cccc(F)c3)n2)cc1OC	4.7%
NC(=O)c1ccnc(-c2cc(NCc3ccccn3)nc3[nH]ccc23)c1	-25.0%
COCCCNC(=O)C1CCN(Cc2nc(-c3ccc(OC)c(OC)c3)oc2C)CC1	8.5%
CCOc1cccc(CNc2ccc(O)cc2)c1OCc1ccccc1Cl	i[5.79 µM]
COCCN(Cc1ccncc1)C(=O)C1CCN(C(=O)C2CC2)CC1	29.3%
O=C1NCCCCCN(Cc2cccnc2)[C@H]2CCC[C@@H]12	i
CC(C)NC(=O)N1CCC(c2nnc3n2CCNC3)CC1	0.0%
COc1cccc(CSc2nc3ccncc3n2CC(=O)Nc2ccc(OC)c(OC)c2OC)c1	-9.9%
Cc1ccccc1S(=O)(=O)N1CCC(CCC(=O)NC2CCS(=O)(=O)C2)CC1 (stereo not drawn)	-10.1%
Fc1ccc(OCc2nc(-c3nnn4c3COC(c3ccccc3Cl)C4)no2)cc1 (stereo not drawn)	-6.0%
CN1C(=O)CS(=O)(=O)C12CCN(C(=O)c1ccco1)CC2	-1.2%
O=C(CC1C(=O)NCCN1Cc1ccoc1)NCc1nnc2n1CCCCC2 (stereo not drawn)	-6.0%
O=C1NC2(CCN(CC3CCCCC3)CC2)COc2ccccc21	10µM*
Cc1ccc(C(=O)N2CCCC(c3nn(-c4ccccc4)c(=O)[nH]3)C2)cc1 (stereo not drawn)	i
COC(=O)c1ccc2nc(C[C@@H]3C[C@@H](C(C)C)[C@H](CNC(=O)CCC(=O)O)C=C3C)[nH]c2c1	i
CCc1ccc(Oc2c(C(F)(F)F)oc3c(CN4CCN(CC)CC4)c(O)ccc3c2=O)cc1	0.1µM*
CCN(CC)[C@H]1[C@@H]2OC[C@@H](O2)[C@@H](NCc2ccc(N(C)C)cc2)[C@@H]1O	i
CSc1ccc(CCNC(=O)c2ccc3c(Cl)c4c(nc3c2)CCCC4)cc1	-16.5%
Cc1ccc(S(=O)(=O)N2CCCC(Cn3c(C4CC4)nc4cccnc43)C2)c(C)c1 (stereo not drawn)	-8.4%
CCC(=O)N1CCc2nc(N3CCN(Cc4cccnc4)CC3)sc2C1	i
O=C(NCc1ccco1)c1ccc2c(c1)N(Cc1ccc(Cl)cc1)C(=O)c1ccccc1S2	-7.0%
Cc1cccc(OCC(=O)NCc2ccc3c(c2)CCN3C(=O)c2ccccc2)c1	10µM*
CNC(=O)c1cc(-c2ccccc2F)cc2c1OCCN2Cc1cccnc1	-22.4%[44.1 µM]
O=C(c1cccc(F)c1)N1CC[C@H]2COC(=O)N2c2cc(F)ccc2C1	10.9%[44.1 µM]
SMILES	Pf Dd2 growth
CCC(=O)N1Cc2ccccc2CC2(CCCCN2CC2CCNC2)C1 (stereo not drawn)	-2.5%
Cc1ccsc1CN(C)C1CCc2nn(CC3CC3)c(=O)n2CC1 (stereo not drawn)	14.1%
CO[C@H]1C(=O)N(C2CCN(C(=O)c3cc(C)nn3C)CC2)[C@H]1c1ccncc1	17.2%
CCc1nnc(SCc2nc(-c3ccc(OC)c(OC)c3)oc2C)c2cc3sc(C)cc3n12	38.9%
Cc1ccc2c(C(=O)N3CCN(C(C)C)CC3)cc(NC(=O)C(C)C)cc2n1	9.3%
CC1(COc2ccc3[nH]ccc3c2)COc2ccc(C(=O)Nc3cccnc3)cc2N1 (stereo not drawn)	i
Cc1ccc(-n2ncc(C(=O)Nc3ccc(C)c(F)c3)c2C2CCN(C(=O)OC(C)(C)C)CC2)cc1C	-16.4%
CCN(Cc1noc(C2CCC2)n1)C(=O)C(C)Oc1ccc2ccccc2c1 (stereo not drawn)	i
COc1cccc(CC(=O)Nc2ccc3c(c2)CN(Cc2ccccc2F)C(=O)C(C)O3)c1 (stereo not drawn)	i
O=C(c1ccc2c(c1)CC(=O)N2Cc1ccccc1)N1CCN(C2CCCCC2)CC1	1.41µM*
Cc1noc(-c2ccccc2OC2CCN(S(C)(=O)=O)C2)n1 (stereo not drawn)	1.0%
Cc1c(CCNC(=O)Cc2ccccc2)sc2nc(-c3ccc(F)cc3)nn12	i
O=C(Nc1ccc([C@@H](O)[C@H]2COCC(=O)N2Cc2ccccn2)cc1)c1cnccn1	16.5%[44.1 µM]
Cc1noc(C)c1-c1cc2cc(C(C)C)oc2c(NC2CCOCC2)n1	11.2µM*
Cc1noc(C)c1Cc1c(C(=O)NCCn2c(C)cnc2C2CC2)noc1C	i
COc1ccccc1CNC(=O)[C@H]1CCC[C@H]1NC(=O)c1ccncc1	13.7%
Cc1ccc2c(n1)N(C)[C@H](CO)CCN(Cc1cn(C)c3ccccc13)C2	11.2µM*
CN1CC(=O)N(C2CCNC2)Cc2c(NCCCN3CCCCC3)ncnc21 (stereo not drawn)	6.0%
COc1cc(Cl)ccc1C(=O)N1[C@@H]2CC[C@H]1CC(NC(=O)c1ccncc1)C2 (stereo partly drawn)	0.3%
